Source: PubChem BioAssay (NCATS)
Inconclusive results are not listed. Activity calls are given as the source filed them. Calls follow the shape of the dose curve; as a rule, active = well fitted curve in the direction sought with a large enough effect; inconclusive = small, poorly fitted or top-dose-only effect, or another doubt; inactive = no such curve, though single readings can be large; an effect the other way counts as inactive or inconclusive.

Legend:
[1] = P-glycoprotein substrates identified in KB-8-5-11 adenocarcinoma cell line, qHTS therapeutic library screen (AID 1346987); conditions: KB-8-5-11 (P-gp overexpressing) viability, CellTiter-Glo, 72 h; series mostly up to 44.5 µM; also: % is scaled to controls: 0 for no effect and ±100 for the full control effect; nearly all actives have a fitted effect of over 65% in size
Outline: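 In this qHTS, P-gp-rich KB-8-5-11 cells received library compounds across a concentration range. Viability was quantified by luminescence after 72 h at 37 degree C.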

[2] = NS1 protein of Zika virus - qHTS assay to identify small molecule inhibitors in human HEK 293 cells (AID 1347053); conditions: HEK293 ZIKV MR766 infection, NS1 TR-FRET, 24 h; series mostly up to 46.1 µM;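 also: plate controls were infected untreated cells for no effect and uninfected cells for full effect; nearly all actives have a fitted effect of over 55% in size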
Outline: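 TR-FRET signal from two anti-ZIKV NS1 antibodies quantified NS1 in HEK 293 cells 24 h after MR766 infection at MOI = 0.5; compounds were added 1 h before virus. Uninfected cells and infected cells defined the NS1 normalization range.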

[3] = qHTS of pediatric cancer cell lines to identify multiple opportunities for drug repurposing: Primary screen for TC32 cells (AID 1347089); conditions: TC32 Ewing sarcoma viability, CellTiter-Glo luminescence, 48 h; series mostly up to 45.8 µM; also: % is scaled to controls: 0 for no effect and ±100 for the full control effect; nearly all actives have a fitted effect of over 60% in size
Outline: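 TC32 cells, 500-1,000/well in growth medium, compound-treated 48 h at 37 °C; viability from CellTiter-Glo luminescence. Primary screen: MIPE 11-point (0.78 nM–46 µM final), NPC 8-point (0.59 nM–46 µM final); confirmatory at 11-point dilutions.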

[4] = qHTS of pediatric cancer cell lines to identify multiple opportunities for drug repurposing: Primary screen for DAOY cells (AID 1347090); conditions: DAOY medulloblastoma viability, CellTiter-Glo luminescence, 48 h; series mostly up to 46 µM;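 also: plate controls were DMSO for no effect and bortezomib for full effect; nearly all actives have a fitted effect of over 55% in size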
Outline: (§1)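 Viability measured as metabolically active cells via CellTiter-Glo luminescence following 48 hours of compound exposure, 11-point dilutions in confirmatory testing. 500-1,000 cells/well plated 5 hours before dosing; controls were DMSO and 2.3 µM bortezomib.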

[5] = qHTS of pediatric cancer cell lines to identify multiple opportunities for drug repurposing: Primary screen for SJ-GBM2 cells (AID 1347091); conditions: SJ-GBM2 viability, CellTiter-Glo luminescence, 48 h; series mostly up to 46 µM;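 also: plate controls were DMSO neutral control for no effect and bortezomib for full effect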
Outline: as §1

[6] = qHTS of pediatric cancer cell lines to identify multiple opportunities for drug repurposing: Primary screen for A673 cells (AID 1347092); conditions: A673 Ewing sarcoma viability, CellTiter-Glo ATP luminescence, 48 h; series mostly up to 46 µM; also: % is scaled to controls: 0 for no effect and ±100 for the full control effect; nearly all actives have a fitted effect of over 45% in size
Outline: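 A673 cells (500-1,000 cells/well) were treated 48 hours at 37 degrees C with compounds at 11-point (0.78 nM to 46 µM) or 8-point (0.59 nM to 46 µM) dilutions. Viability read by CellTiter-Glo luminescence; concentration-response curves fitted.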

[7] = qHTS of pediatric cancer cell lines to identify multiple opportunities for drug repurposing: Primary screen for SK-N-MC cells (AID 1347093); conditions: SK-N-MC viability, CellTiter-Glo luminescence, 48 h; series mostly up to 46 µM;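 also: plate controls were DMSO neutral control for no effect and bortezomib for full effect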
Outline: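 Metabolically active cells were quantified by ATP-dependent luminescence (CellTiter-Glo, 15 min at room temperature) following 48 h treatment. Cells had been plated at 500-1,000 per well and settled for 5 h beforehand.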

[8] = qHTS of pediatric cancer cell lines to identify multiple opportunities for drug repurposing: Primary screen for BT-37 cells (AID 1347094); conditions: BT-37 viability, CellTiter-Glo luminescence, 48 h; series mostly up to 57.3 µM;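 also: plate controls were DMSO for no effect and bortezomib for full effect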
Outline: (§2)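 CRCs from 8- or 11-point titrations (lowest final 0.59 nM NPC, 0.78 nM MIPE). Cell viability: CellTiter-Glo after 48 h incubation, 15 min room-temperature development, luminescence imaging.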

[9] = qHTS of pediatric cancer cell lines to identify multiple opportunities for drug repurposing: Primary screen for NB-EBc1 cells (AID 1347095); conditions: NB-EBc1 neuroblastoma viability, CellTiter-Glo luminescence, 48 h; series mostly up to 46 µM;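 also: plate controls were DMSO neutral control for no effect and bortezomib for full effect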
Outline: as §2

[10] = qHTS of pediatric cancer cell lines to identify multiple opportunities for drug repurposing: Primary screen for U-2 OS cells (AID 1347096); conditions: U-2 OS viability, CellTiter-Glo luminescence, 48 h; series mostly up to 46 µM;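 also: plate controls were DMSO wells for no effect and bortezomib positive control wells for full effect; nearly all actives have a fitted effect of over 50% in size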
Outline: (§3)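 Viability after 48 h compound treatment at 37C, 500-1,000 cells/well, read as ATP luminescence with CellTiter-Glo. Primary screens used 11-point (MIPE, 0.78 nM-46 µM) or 8-point (NPC, 0.59 nM-46 µM) final concentrations; follow-up screens used 11-point dilutions.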

[11] = qHTS of pediatric cancer cell lines to identify multiple opportunities for drug repurposing: Primary screen for Saos-2 cells (AID 1347097); conditions: Saos-2 viability, CellTiter-Glo ATP luminescence, 48 h; series mostly up to 46 µM; also: % is scaled to controls: 0 for no effect and ±100 for the full control effect; nearly all actives have a fitted effect of over 40% in size
Outline: as §2

[12] = qHTS of pediatric cancer cell lines to identify multiple opportunities for drug repurposing: Primary screen for SK-N-SH cells (AID 1347098); conditions: SK-N-SH viability, CellTiter-Glo luminescence, 48 h; series mostly up to 57 µM;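 also: DMSO served as neutral control and bortezomib at 2.3 µM as positive control; % is scaled to controls: 0 for no effect and ±100 for the full control effect; nearly all actives have a fitted effect of over 65% in size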
Outline: (§4)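 Cells (500-1,000/well) rested 5 h, then received compounds for 48 h; metabolically active cells were measured by CellTiter-Glo luminescence. Final concentrations spanned up to 46 µM (MIPE, 11-point) or 0.59 nM-46 µM (NPC, 8-point) in primary screens, 11-point in follow-ups.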

[13] = qHTS of pediatric cancer cell lines to identify multiple opportunities for drug repurposing: Primary screen for NB1643 cells (AID 1347099); conditions: NB1643 neuroblastoma viability, CellTiter-Glo luminescence, 48 h; series mostly up to 46 µM;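 also: plate controls were DMSO neutral control for no effect and bortezomib positive control for full effect; nearly all actives have a fitted effect of over 50% in size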
Outline: as §2

[14] = qHTS of pediatric cancer cell lines to identify multiple opportunities for drug repurposing: Primary screen for LAN-5 cells (AID 1347100); conditions: LAN-5 neuroblastoma viability, CellTiter-Glo luminescence, 48 h; series mostly up to 46 µM;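 also: plate controls were DMSO neutral control for no effect and bortezomib positive control for full effect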
Outline: as §3

[15] = qHTS of pediatric cancer cell lines to identify multiple opportunities for drug repurposing: Primary screen for Rh18 cells (AID 1347102); conditions: Rh18 rhabdomyosarcoma viability, CellTiter-Glo luminescence, 48 h; series mostly up to 46 µM; also: % is scaled to controls: 0 for no effect and ±100 for the full control effect; nearly all actives have a fitted effect of over 65% in size
Outline: as §3

[16] = qHTS of pediatric cancer cell lines to identify multiple opportunities for drug repurposing: Primary screen for OHS-50 cells (AID 1347103); conditions: OHS-50 osteosarcoma viability, CellTiter-Glo luminescence, 48 h; series mostly up to 57.3 µM;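 also: plate controls were DMSO neutral control for no effect and bortezomib positive control for full effect; nearly all actives have a fitted effect of over 40% in size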
Outline: as §4

[17] = qHTS of pediatric cancer cell lines to identify multiple opportunities for drug repurposing: Primary screen for RD cells (AID 1347104); conditions: RD rhabdomyosarcoma viability, CellTiter-Glo luminescence, 48 h; series mostly up to 46 µM;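 also: plate controls were DMSO for no effect and bortezomib for full effect; nearly all actives have a fitted effect of over 55% in size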
Outline: as §2

[18] = qHTS of pediatric cancer cell lines to identify multiple opportunities for drug repurposing: Primary screen for MG 63 (6-TG R) cells (AID 1347105); conditions: MG 63 (6-TG R) viability, CellTiter-Glo, 48 h; series mostly up to 46 µM; also: % is scaled to controls: 0 for no effect and ±100 for the full control effect; nearly all actives have a fitted effect of over 50% in size
Outline: as §2

[19] = qHTS of pediatric cancer cell lines to identify multiple opportunities for drug repurposing: Primary screen for BT-12 cells (AID 1347101); conditions: BT-12 viability, CellTiter-Glo luminescence, 48 h; series mostly up to 57.3 µM;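 also: plate controls were DMSO for no effect and bortezomib positive control for full effect; nearly all actives have a fitted effect of over 25% in size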
Outline: as §4

Nc1ncnc(Nc2ccccc2)n1
inactive: outcome [1] | outcome [2] | outcome [3] | outcome [4] | outcome [5] | outcome [6] | Potency [7] | outcome [8] | outcome [9] | outcome [10] | outcome [11] | outcome [12] | Potency [13] | outcome [14] | outcome [15] | outcome [16] | outcome [17] | outcome [18]

CCc1cccc(CC)c1NC(=O)CN(CC(=O)O)CC(=O)O
inactive: outcome [1] | outcome [2] | outcome [3] | outcome [4] | outcome [5] | outcome [6] | Potency [7] | outcome [8] | outcome [9] | outcome [10] | outcome [11] | outcome [12] | Potency [13] | outcome [14] | outcome [19] | outcome [16] | outcome [17] | outcome [18]

O=C1c2ccccc2S(=O)(=O)N1CCCCN1CCN(c2ncccn2)CC1
inactive: outcome [1] | outcome [2] | outcome [3] | outcome [4] | outcome [5] | outcome [6] | Potency [7] | outcome [8] | outcome [9] | outcome [10] | outcome [11] | outcome [12] | Potency [13] | outcome [14] | outcome [19] | outcome [16] | outcome [17] | outcome [18]

CCc1nnc(NS(=O)(=O)c2ccc(N)cc2)s1
inactive: outcome [1] | outcome [2] | outcome [3] | outcome [4] | outcome [5] | outcome [6] | Potency [7] | outcome [8] | outcome [9] | outcome [10] | outcome [11] | outcome [12] | outcome [14] | outcome [15] | outcome [16] | outcome [17] | outcome [18]

COc1ccccc1OCC(O)CO (centres undefined)
inactive: outcome [1] | outcome [2] | outcome [3] | outcome [4] | outcome [5] | outcome [6] | Potency [7] | outcome [8] | outcome [9] | outcome [10] | outcome [11] | outcome [12] | outcome [14] | outcome [19] | outcome [15] | outcome [16] | outcome [17] | outcome [18]

CCCC(O)C(CC)CO (centres undefined)
inactive: outcome [1] | outcome [2] | outcome [3] | outcome [4] | outcome [5] | outcome [6] | Potency [7] | outcome [8] | outcome [9] | outcome [10] | outcome [11] | Potency [13] | outcome [14] | outcome [19] | outcome [15] | outcome [16] | outcome [17] | outcome [18]

CC(C)c1cc2c(cc1S(=O)(=O)O)[C@@]1(C)CCC[C@@](C)(C(=O)O)[C@@H]1CC2
inactive: outcome [1] | outcome [2] | outcome [3] | outcome [4] | outcome [5] | outcome [6] | Potency [7] | outcome [8] | outcome [9] | outcome [10] | outcome [11] | Potency [13] | outcome [14] | outcome [19] | outcome [15] | outcome [16] | outcome [17] | outcome [18]

C/C=C1\[C@H]2C=C(C)C[C@]1(N)c1ccc(=O)[nH]c1C2
inactive: outcome [1] | outcome [2] | outcome [3] | outcome [4] | outcome [5] | outcome [6] | Potency [7] | outcome [8] | outcome [9] | outcome [10] | outcome [11] | outcome [12] | outcome [14] | outcome [19] | outcome [15] | outcome [16] | outcome [17] | outcome [18]

C/C(=C(\CCO)SS/C(CCO)=C(\C)N(C=O)Cc1cnc(C)nc1N)N(C=O)Cc1cnc(C)nc1N
inactive: outcome [1] | outcome [2] | outcome [3] | outcome [4] | outcome [5] | outcome [6] | Potency [7] | outcome [8] | outcome [9] | outcome [10] | outcome [11] | outcome [12] | Potency [13] | outcome [14] | outcome [15] | outcome [17] | outcome [18]

COC(=O)c1ccc(O)cc1
inactive: outcome [1] | outcome [2] | outcome [3] | outcome [4] | outcome [5] | outcome [6] | Potency [7] | outcome [8] | outcome [9] | outcome [10] | outcome [11] | outcome [12] | outcome [14] | outcome [19] | outcome [15] | outcome [16] | outcome [17] | outcome [18]

N[C@@H](Cc1ccc(O)cc1)C(=O)O
inactive: outcome [1] | activity change, negative = inhibition [2] 1.13% [at 9.2 µM] | activity change, negative = cytotoxic [3] 18.1% [at 9.17 µM] | activity change, negative = cytotoxic [4] 6.24% [at 9.22 µM] | activity change, negative = cytotoxic [5] 12% [at 9.22 µM] | activity change, negative = cytotoxic [6] 2.23% [at 9.22 µM] | activity change, negative = cytotoxic [7] 11% [at 9.22 µM] | activity change, negative = cytotoxic [8] 20.6% [at 11.5 µM] | activity change, negative = cytotoxic [9] 15% [at 9.22 µM] | activity change, negative = cytotoxic [10] 16.3% [at 9.22 µM] | activity change, negative = cytotoxic [11] 14.8% [at 9.22 µM] | activity change, negative = cytotoxic [12] 5.3% [at 11.4 µM] | activity change, negative = cytotoxic [14] 6.26% [at 9.22 µM] | activity change, negative = cytotoxic [19] 11.7% [at 11.5 µM] | activity change, negative = cytotoxic [15] 18.9% [at 9.22 µM] | activity change, negative = cytotoxic [17] 14.4% [at 9.22 µM] | activity change, negative = cytotoxic [18] -16.1% [at 9.22 µM]

CN[C@@H]1[C@H](O)[C@H](NC)[C@H]2O[C@@]3(O)C(=O)C[C@@H](C)O[C@H]3O[C@@H]2[C@H]1O
inactive: outcome [1] | outcome [2] | outcome [3] | outcome [4] | outcome [5] | outcome [6] | Potency [7] | outcome [8] | outcome [9] | outcome [10] | outcome [11] | outcome [12] | Potency [13] | outcome [14] | outcome [15] | outcome [17] | outcome [18]

O=C(/C=C/c1ccc(O)c(O)c1)O[C@@H]1C[C@@](OC(=O)/C=C/c2ccc(O)c(O)c2)(C(=O)O)C[C@@H](O)[C@@H]1O
inactive: outcome [1] | outcome [2] | outcome [3] | outcome [4] | outcome [5] | outcome [6] | Potency [7] | outcome [8] | outcome [9] | outcome [10] | outcome [11] | outcome [12] | outcome [14] | outcome [15] | outcome [16] | outcome [17] | outcome [18]
